Laboratory results from ChEMBL document CHEMBL1201862, “PubChem BioAssay data set” (2004).
Screen size: about 42,000 sequences; about 2,900 (6.9%) were called active. Cut-off read from the data, not from the text of the source: active = GI50 up to about 1.1 µM and inactive = higher. The sample as a whole holds a higher share of actives than the screen did. Measured potencies and affinities stand elsewhere.

System: T47D

| Substance | GI50 [µM] |
| --- | --- |
| [Bis(aminomethyl)tetramethylenesilane]dichloropaltinum(II), CHEMBL2146205 | 5 |
| [Bis(aminomethyl)pentamethylenesilane]dichloropaltinum(II), CHEMBL2146202 | 1.34 |
| [Bis(aminomethyl)pentamethylenesilane]tetrachloropaltinum(IV), CHEMBL2146204 | 2.18 |
| [Bis(aminomethyl)dimethylsilane]tetrachloroplatinum(IV), CHEMBL2146190 | 14.6 |
| [Bis(aminomethyl)tetramethylenesilane]tetrachloropaltinum(IV), CHEMBL2146189 | 0.184 |
| CISPLATIN, CHEMBL11359 | 14 |
